For 23 compounds, Potency and outcome results are on record in PubChem BioAssay (Tox21).

Experiment [1] can be described thus: qHTS assay to identify small molecule antagonists of the glucocorticoid receptor (GR) signaling pathway - cell viability counter screen (AID 720693). Also: nearly all actives have a fitted effect of over 55% in size. Also: potency is read from the fitted curve at half-maximal effect.
Experiment [2] can be described thus: qHTS assay for identifying genotoxic compounds that show differential cytotoxicity against isogenic chicken DT40 cell lines with known DNA damage response pathways - Rev3 mutant cell line (AID 743014; also: nearly all actives have a fitted effect of over 55% in size; also: potency is read from the fitted curve at half-maximal effect). (In general: In qHTS, concentration-response curves come from the screen itself.)
Experiment [3] is described as follows: qHTS assay for identifying genotoxic compounds that show differential cytotoxicity against isogenic chicken DT40 cell lines with known DNA damage response pathways - Rad54/Ku70 mutant cell line (AID 743015). Also: nearly all actives have a fitted effect of over 60% in size. Also: potency is read from the fitted curve at half-maximal effect.
Experiment [4] can be described thus: qHTS assay to identify small molecule antagonists of the androgen receptor (AR) signaling pathway - cell viability counter screen (AID 743033; also: nearly all actives have a fitted effect of over 45% in size; also: potency is read from the fitted curve at half-maximal effect).
The nature of experiment [5]: qHTS assay to identify small molecule antagonists of the androgen receptor (AR) signaling pathway using the MDA cell line - cell viability counter screen (AID 743041; also: nearly all actives have a fitted effect of over 45% in size; also: potency is read from the fitted curve at half-maximal effect). The method, boiled down:
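qHTS viability read-out; MDA-kb2 AR-luc; R1881-stimulated; 16 h exposure at 37C, 0% CO2; CellTiter-Fluor, 30 min; fluorescence intensity.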

Experiment [6] is described as follows: qHTS assay for identifying genotoxic compounds that show differential cytotoxicity against isogenic chicken DT40 cell lines with known DNA damage response pathways - wild type cell line (AID 743012). Also: nearly all actives have a fitted effect of over 60% in size. An outline of the steps: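 CellTiter-Glo luminescence readout of viability in wild type DT40 cells after 40 h compound exposure at 37 C/5% CO2; 300 cells/well; reagent incubated 30 min at room temperature before reading.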

The target in experiment [7] is Androgen receptor (Homo sapiens) (UniProt P10275). Briefly: qHTS assay to identify small molecule antagonists of the androgen receptor (AR) signaling pathway (AID 743035; active = well fitted inhibition curve with a large enough effect in the signal ratio in the repeat runs, not every such curve was filed as active; the % refers to the signal ratio; also: potency is read from the fitted curve at half-maximal effect). The method, boiled down:
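AR-bla HEK293 reporter cells; 4 h settle at 37C/5% CO2; compound + R1881 agonist, 16 h at 37C; LiveBLAzer B/G FRET substrate 2 h RT; fluorescence intensity read. qHTS format.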

Experiment [8] has the same target. Kind of experiment: qHTS assay to identify small molecule agonists of the androgen receptor (AR) signaling pathway (AID 743036; active = well fitted activation curve with a large enough effect in the signal ratio in the repeat runs, with a control signal flat, not every such curve was filed as active; the % refers to the signal ratio). An outline of the steps: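 AR-bla HEK293 cells, 2,000/well; 4 h preincubation 37C/5% CO2; compound (DMSO) 16 h at 37C; LiveBLAzer B/G FRET substrate 2 h RT; fluorescence intensity read-out.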
The target is the same in experiment [9]. Kind of experiment: qHTS assay to identify small molecule agonists of the androgen receptor (AR) signaling pathway using the MDA cell line (AID 743040; also: nearly all actives have a fitted effect of over 20% in size). The method, boiled down:
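Agonist activity is measured as luciferase luminescence in human MDA-kb2 cells whose MMTV reporter responds to both AR and GR. Compounds in DMSO incubate 16 h at 37C, 0% CO2, and ONE-Glo is read after 30 min.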

Experiment [10] shares this target. Briefly: qHTS assay to identify small molecule antagonists of the androgen receptor (AR) signaling pathway using the MDA cell line (AID 743042; also: nearly all actives have a fitted effect of over 55% in size). The method, boiled down:
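MDA-kb2 cells (human breast carcinoma, stably carrying an MMTV-luciferase reporter responsive to AR and GR) were plated at 3,000 cells/well and preincubated 5 hr at 37C, then given compound plus R1881 agonist for 16 h. ONE-Glo luminescence was read.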

“And” between values parts separate entries of the source, which are not always exact repeats. Equal entries are not always repeated. Inconclusive results are not listed. The source made the active and inactive calls. Unless noted, calls follow the shape of the dose curve; as a rule, active = well fitted curve in the direction sought with a large enough effect in the repeat runs; inconclusive = weak or mixed curves; inactive = no such curve, though single readings can be large; an effect the other way counts as inactive or inconclusive.

Chain of Androgen receptor (Homo sapiens) (P10275 whole entry, looked up): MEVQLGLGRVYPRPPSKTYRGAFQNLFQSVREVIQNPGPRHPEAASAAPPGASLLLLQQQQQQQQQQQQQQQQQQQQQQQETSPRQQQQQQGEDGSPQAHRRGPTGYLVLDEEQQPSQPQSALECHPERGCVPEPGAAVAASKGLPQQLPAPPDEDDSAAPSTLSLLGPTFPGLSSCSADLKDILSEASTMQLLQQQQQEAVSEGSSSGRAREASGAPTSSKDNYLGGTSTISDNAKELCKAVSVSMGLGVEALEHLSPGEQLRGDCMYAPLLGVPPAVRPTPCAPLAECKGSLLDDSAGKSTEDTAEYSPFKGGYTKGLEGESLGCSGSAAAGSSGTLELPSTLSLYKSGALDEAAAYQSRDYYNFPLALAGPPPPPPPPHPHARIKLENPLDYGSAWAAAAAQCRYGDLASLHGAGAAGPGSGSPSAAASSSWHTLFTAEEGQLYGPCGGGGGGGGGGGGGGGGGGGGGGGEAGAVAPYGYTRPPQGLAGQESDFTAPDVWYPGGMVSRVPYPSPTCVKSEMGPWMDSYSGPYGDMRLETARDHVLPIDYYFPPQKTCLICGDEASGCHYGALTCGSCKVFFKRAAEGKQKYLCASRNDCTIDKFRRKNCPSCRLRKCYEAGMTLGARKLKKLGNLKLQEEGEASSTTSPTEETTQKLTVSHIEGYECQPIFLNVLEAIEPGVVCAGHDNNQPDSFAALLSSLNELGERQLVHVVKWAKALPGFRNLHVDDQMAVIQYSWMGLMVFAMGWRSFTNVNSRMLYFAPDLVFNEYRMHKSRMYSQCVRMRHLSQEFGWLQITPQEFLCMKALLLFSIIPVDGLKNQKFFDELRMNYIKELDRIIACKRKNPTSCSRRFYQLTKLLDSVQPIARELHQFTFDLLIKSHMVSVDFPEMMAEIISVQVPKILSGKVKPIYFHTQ

`CCCCCCCCCCCCCC[N+](C)(C)C`: the Potency in experiment [1] is 13.4 µM (active) and 29.9 µM (active) and 13.8 µM (active); in experiment [2] it was 298 nM (active) and 469 nM (active) and 193 nM (active); in [3], 376 nM (active) and 469 nM (active) and 217 nM (active); in [4] it was 15.1 µM (active) and 21.8 µM (active); in [5] it was 18.8 µM (active) and 41.8 µM (active).

For `COc1cccc(OC)c1C(=O)O`, the Potency entry in experiment [1], in [2], in experiment [3], in experiment [4] and in experiment [5] was “inactive” each time.

Take `OC1CCC(C2CCCCC2)CC1` (configuration not stated): the Potency result in experiment [1], in [6], in experiment [4] and in experiment [5] was “inactive” each time.

As to `O=C(O)c1cccc(C(F)(F)F)c1`, the Potency result in experiment [1], in [2], in [3] and in experiment [4] was “inactive” each time.

As for `CC(CO)Oc1ccccc1` (configuration not stated), the Potency entry in experiment [1], in experiment [2], in experiment [3], in experiment [4], in [7] and in experiment [8] was “inactive” in each case. The Potency result in experiment [5] and in experiment [10] was “inactive” throughout. Further, the outcome in experiment [9] was inactive.

With `COCCOc1cc2cc(C(=O)NC3CCN(C(C)C)CC3)n(CC(=O)Nc3ccc(Cl)cn3)c2cn1`, the Potency entry in experiment [1], in experiment [2], in experiment [4] and in experiment [5] was “inactive” each time.

Turning to `CC/C=C\CCCCCO`, the Potency entry in experiment [1], in experiment [2], in experiment [4] and in experiment [5] was “inactive” throughout.

As to `O=c1[nH]c2ccccc2n1CCCN1CCN(C(c2ccccc2)c2ccccc2)CC1`, the Potency entry in [1], in experiment [4] and in [5] was “inactive” in each case. Also, the Potency was 6.68 µM (active) in experiment [2] and 8.41 µM (active) in experiment [3].

Turning to `CC(N=C(NC#N)Nc1ccncc1)C(C)(C)C` (configuration not stated), the Potency entry in experiment [1], in experiment [2], in [4] and in [5] was “inactive” each time.

For the compound `ClCCl`, the Potency entry in [1], in experiment [2], in [4], in experiment [7], in experiment [8] and in experiment [5] was “inactive” throughout. Moreover, the Potency result in experiment [10] was “inactive”. Besides, the call in experiment [9] was inactive.

`Clc1nnc(Cl)c2ccccc12`: the Potency result in experiment [1], in experiment [3], in experiment [4] and in experiment [5] was “inactive” throughout.

In the case of `CCC(C)(CCC(C)C)C(=O)[O][Sn]([CH3])([CH3])[O]C(=O)C(C)(CC)CCC(C)C` (configuration not stated), the Potency entry in experiment [1], in experiment [3] and in experiment [4] was “inactive” throughout.

On to `Cc1ccc(O)c(O)c1`, for which the Potency in experiment [1] is 53.4 µM (active); in experiment [2] it was 13.3 µM (active); in experiment [3], 21.1 µM (active). The Potency result in experiment [4] and in [5] was “inactive” in each case.

Turning to `CCC(C)n1ncn(-c2ccc(N3CCN(c4ccc(OC[C@H]5CO[C@](Cn6cncn6)(c6ccc(Cl)cc6Cl)O5)cc4)CC3)cc2)c1=O` (some centres not stated), the Potency entry in experiment [1], in [4] and in experiment [5] was “inactive” throughout. The Potency in experiment [2] is 0.422 µM (active).

Consider `CC(C)CCOC(=O)/C=C/c1ccccc1`, for which the Potency result in [1], in experiment [2], in [3], in [4] and in experiment [5] was “inactive” each time.

Consider `O=C(/C=C/c1ccc(O)c(O)c1)O[C@@H](C(=O)O)[C@@H](OC(=O)/C=C/c1ccc(O)c(O)c1)C(=O)O`, for which the Potency result in [1], in experiment [2] and in experiment [4] was “inactive” throughout.

On to `CCC(=O)C(=O)CC`, for which the Potency entry in experiment [1], in experiment [4] and in experiment [5] was “inactive” throughout. For the same compound, in [2], the Potency was 28.5 µM (active).

Turning to `S=C([S-])NCCNC(=S)[S-].S=C([S-])NCCNC(=S)[S-].[Mn+2].[Zn+2]`, the Potency entry in experiment [1], in experiment [4] and in [5] was “inactive” in each case. The results for the Potency in [2] and in experiment [3] were 33.5 µM (active) and 29.8 µM (active), respectively.

Turning to `COc1cccc2c1C(=O)c1c(O)c3c(c(O)c1C2=O)C[C@@](O)(C(C)=O)C[C@@H]3O[C@H]1C[C@H](N)[C@H](O)[C@H](C)O1`, the Potency in experiment [1] was 7.56 µM (active) and 2.2 µM (active); in experiment [2], 37.6 nM (active) and 12.3 nM (active); in [3], 10.6 nM (active) and 2.4 nM (active); in experiment [4] it was 22 µM (active); in [5], 54.8 µM (active).

With `CCC(CC)C(C)CCOC(C)=O` (configuration not stated), the Potency result in [1], in [2] and in experiment [4] was “inactive” each time.

Regarding `CC(C)(C)NSc1nc2ccccc2s1`, the Potency result in experiment [1], in experiment [2], in [3], in [5] and in [10] was “inactive” in each case. Also, in experiment [7], the Potency was 55.9 µM (active). The result in experiment [9] was inactive.

With `O=S(=O)(O)c1ccccc1/C=C/c1ccc(-c2ccc(/C=C/c3ccccc3S(=O)(=O)O)cc2)cc1`, the Potency entry in experiment [1], in experiment [2], in experiment [3], in experiment [4] and in [5] was “inactive” in each case.

As to `CC(C)(C)c1csc(-c2cc3cc(OCc4ccccc4CC(=O)O)ccc3o2)n1`, the Potency was 49 µM (active) in experiment [1] and 61.1 µM (active) in experiment [3].
